# The whole screen tested about 5,500 compounds, of which about 2,000 (36%) were called active. About 18% were inconclusive and are not listed. This is one part of the list. A number with no mark means an inactive call. Rule as the data show it: active = normalized growth mostly below about 0.91 (no sharp cut-off); inconclusive = no clear call, values can overlap the other calls; inactive = mostly above about 0.92.
# Assay: chemical genetic growth profiling, strain panel (AID 1159580);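 also: tested at 20 µM; growth read once vehicle control cultures reached saturation at 30 °C; 1 = growth at the plate median or of vehicle wells; lower values mean less growth of the strain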
# Details: growth OD
compound,measurement,setting,value
CC(C)(C)CC(C)(C)c1ccc(O)c(Cc2ccc(Cl)cc2Cl)c1,normalized growth,"S. cerevisiae deletion strains, locus YJR075W, strain HOC1, active compounds read low",1.01
same,normalized growth,"S. cerevisiae deletion strains, locus YKL009W, strain mrt4, active compounds read low",1.01
same,normalized growth,"S. cerevisiae deletion strains, locus YKL068W, active compounds read low",1.02
same,normalized growth,"S. cerevisiae deletion strains, locus YKL085W, strain MDH1 (second series), active compounds read low",1.01
same,normalized growth,"S. cerevisiae deletion strains, locus YKL085W, strain MDH1, active compounds read low",1.01
same,normalized growth,"S. cerevisiae deletion strains, locus YKL160W, strain elf1, active compounds read low",1
same,normalized growth,"S. cerevisiae deletion strains, locus YKL190W, strain CNB1, active compounds read low",1
same,normalized growth,"S. cerevisiae deletion strains, locus YKR001C, strain vps1, active compounds read low",1.01
same,normalized growth,"S. cerevisiae deletion strains, locus YKR026C, strain gcn3, active compounds read low",1.02
same,normalized growth,"S. cerevisiae deletion strains, locus YKR091W, strain srl3, active compounds read low",1.02
same,normalized growth,"S. cerevisiae deletion strains, locus YLL001W, strain dnm1, active compounds read low",1.04
same,normalized growth,"S. cerevisiae deletion strains, locus YLL026W, active compounds read low",1.01
same,normalized growth,"S. cerevisiae deletion strains, locus YLL041C, strain sdh2, active compounds read low",1.02
same,normalized growth,"S. cerevisiae deletion strains, locus YLR027C, strain aat2, active compounds read low",1.01
same,normalized growth,"S. cerevisiae deletion strains, locus YLR039C, strain RIC1, active compounds read low",0.985
same,normalized growth,"S. cerevisiae deletion strains, locus YLR058C, strain SHM2, active compounds read low",1.01
same,normalized growth,"S. cerevisiae deletion strains, locus YLR102C, strain apc9, active compounds read low",1.01
same,normalized growth,"S. cerevisiae deletion strains, locus YLR113W, strain HOG1, active compounds read low",1.03
same,normalized growth,"S. cerevisiae deletion strains, locus YLR221C, strain rsa3, active compounds read low",0.995
same,normalized growth,"S. cerevisiae deletion strains, locus YLR258W, strain gsy2, active compounds read low",1.02
same,normalized growth,"S. cerevisiae deletion strains, locus YLR262C, strain YPT6 (second series), active compounds read low",0.981
same,normalized growth,"S. cerevisiae deletion strains, locus YLR262C, strain YPT6, active compounds read low",0.974
same,normalized growth,"S. cerevisiae deletion strains, locus YLR268W, strain sec22, active compounds read low",1.01
same,normalized growth,"S. cerevisiae deletion strains, locus YLR320W, strain mms22, active compounds read low",1.02
same,normalized growth,"S. cerevisiae deletion strains, locus YLR330W, strain CHS5, active compounds read low",0.999
same,normalized growth,"S. cerevisiae deletion strains, locus YLR342W, strain FKS1 (second series), active compounds read low",0.995
same,normalized growth,"S. cerevisiae deletion strains, locus YLR342W, strain FKS1, active compounds read low",1.01
same,normalized growth,"S. cerevisiae deletion strains, locus YLR357W, strain rsc2, active compounds read low",1.05
same,normalized growth,"S. cerevisiae deletion strains, locus YLR370C, strain arc18, active compounds read low",1.03
same,normalized growth,"S. cerevisiae deletion strains, locus YLR371W, strain rom2, active compounds read low",1.01
same,normalized growth,"S. cerevisiae deletion strains, locus YLR384C, strain iki3, active compounds read low",1.03
same,normalized growth,"S. cerevisiae deletion strains, locus YLR418C, strain cdc73, active compounds read low",1.02
same,normalized growth,"S. cerevisiae deletion strains, locus YML016C, strain PPZ1, active compounds read low",1.01
same,normalized growth,"S. cerevisiae deletion strains, locus YML032C, strain rad52, active compounds read low",1.02
same,normalized growth,"S. cerevisiae deletion strains, locus YML120C, strain ndi1, active compounds read low",1
same,normalized growth,"S. cerevisiae deletion strains, locus YML124C, strain tub3, active compounds read low",1.02
same,normalized growth,"S. cerevisiae deletion strains, locus YMR058W, strain fet3, active compounds read low",1.01
same,normalized growth,"S. cerevisiae deletion strains, locus YMR078C, strain ctf18, active compounds read low",1.01
same,normalized growth,"S. cerevisiae deletion strains, locus YMR125W, strain sto1, active compounds read low",1.02
same,normalized growth,"S. cerevisiae deletion strains, locus YMR129W, active compounds read low",0.998
same,normalized growth,"S. cerevisiae deletion strains, locus YMR205C, strain PFK2, active compounds read low",1.01
same,normalized growth,"S. cerevisiae deletion strains, locus YMR223W, strain ubp8, active compounds read low",1.01
same,normalized growth,"S. cerevisiae deletion strains, locus YMR231W, strain pep5, active compounds read low",1.03
same,normalized growth,"S. cerevisiae deletion strains, locus YMR263W, strain SAP30, active compounds read low",0.998
same,normalized growth,"S. cerevisiae deletion strains, locus YMR307W, strain GAS1, active compounds read low",0.972
same,normalized growth,"S. cerevisiae deletion strains, locus YNL067W, strain RPL9B, active compounds read low",1.01
same,normalized growth,"S. cerevisiae deletion strains, locus YNL071W, strain lat1, active compounds read low",1.03
same,normalized growth,"S. cerevisiae deletion strains, locus YNL128W, strain TEP1, active compounds read low",1.02
same,normalized growth,"S. cerevisiae deletion strains, locus YNL153C, strain GIM3, active compounds read low",1
same,normalized growth,"S. cerevisiae deletion strains, locus YNL183C, strain NPR1, active compounds read low",0.973
same,normalized growth,"S. cerevisiae deletion strains, locus YNL209W, strain ssb2, active compounds read low",1.02
same,normalized growth,"S. cerevisiae deletion strains, locus YNL233W, strain BNI4, active compounds read low",1.01
same,normalized growth,"S. cerevisiae deletion strains, locus YNL248C, strain rpa49, active compounds read low",1.01
same,normalized growth,"S. cerevisiae deletion strains, locus YNL250W, strain rad50, active compounds read low",1.02
same,normalized growth,"S. cerevisiae deletion strains, locus YNL271C, strain bni1, active compounds read low",1.02
same,normalized growth,"S. cerevisiae deletion strains, locus YNL298W, strain CLA4, active compounds read low",1.03
same,normalized growth,"S. cerevisiae deletion strains, locus YNL307C, strain MCK1, active compounds read low",1.02
same,normalized growth,"S. cerevisiae deletion strains, locus YNL322C, strain KRE1 (second series), active compounds read low",1.02
same,normalized growth,"S. cerevisiae deletion strains, locus YNR049C, strain mso1, active compounds read low",1.02
same,normalized growth,"S. cerevisiae deletion strains, locus YNR052C, strain pop2, active compounds read low",1.01
same,normalized growth,"S. cerevisiae deletion strains, locus YOL006C, strain TOP1, active compounds read low",0.836
same,normalized growth,"S. cerevisiae deletion strains, locus YOL012C, strain htz1",0.945
same,normalized growth,"S. cerevisiae deletion strains, locus YOL147C, strain pex11, active compounds read low",1.02
same,normalized growth,"S. cerevisiae deletion strains, locus YOR001W, strain rrp6, active compounds read low",1.01
same,normalized growth,"S. cerevisiae deletion strains, locus YOR061W, strain CKA2, active compounds read low",1.01
same,normalized growth,"S. cerevisiae deletion strains, locus YOR069W, strain VPS5, active compounds read low",1.01
same,normalized growth,"S. cerevisiae deletion strains, locus YOR070C, strain gyp1, active compounds read low",1.01
same,normalized growth,"S. cerevisiae deletion strains, locus YOR080W, strain dia2, active compounds read low",1.03
same,normalized growth,"S. cerevisiae deletion strains, locus YOR083W, strain WHI5, active compounds read low",0.989
same,normalized growth,"S. cerevisiae deletion strains, locus YOR106W, strain vam3, active compounds read low",0.988
same,normalized growth,"S. cerevisiae deletion strains, locus YOR136W, strain idh2, active compounds read low",1.02
same,normalized growth,"S. cerevisiae deletion strains, locus YOR144C, strain elg1, active compounds read low",1.01
same,normalized growth,"S. cerevisiae deletion strains, locus YOR184W, strain ser1, active compounds read low",1.01
same,normalized growth,"S. cerevisiae deletion strains, locus YOR231W, strain MKK1, active compounds read low",1.03
same,normalized growth,"S. cerevisiae deletion strains, locus YOR265W, strain rbl2, active compounds read low",1.01
same,normalized growth,"S. cerevisiae deletion strains, locus YOR270C, strain vph1, active compounds read low",0.766 (active)
same,normalized growth,"S. cerevisiae deletion strains, locus YOR290C, strain snf2, active compounds read low",1.02
same,normalized growth,"S. cerevisiae deletion strains, locus YOR316C, strain cot1, active compounds read low",1.01
same,normalized growth,"S. cerevisiae deletion strains, locus YPL051W, strain arl3, active compounds read low",1
same,normalized growth,"S. cerevisiae deletion strains, locus YPL078C, strain atp4, active compounds read low",1.02
same,normalized growth,"S. cerevisiae deletion strains, locus YPL106C, strain sse1, active compounds read low",1.04
same,normalized growth,"S. cerevisiae deletion strains, locus YPL240C, strain hsp82, active compounds read low",1
same,normalized growth,"S. cerevisiae deletion strains, locus YPL241C, strain CIN2, active compounds read low",1
same,normalized growth,"S. cerevisiae deletion strains, locus YPL256C, strain CLN2, active compounds read low",1.04
same,normalized growth,"S. cerevisiae deletion strains, locus YPR119W, strain clb2, active compounds read low",1.01
same,normalized growth,"S. cerevisiae deletion strains, locus YPR141C, strain kar3, active compounds read low",1.01
same,normalized growth,"S. cerevisiae deletion strains, locus YPR163C, strain tif3, active compounds read low",1.02
same,normalized growth,"S. cerevisiae deletion strains, locus YPR167C, strain met16, active compounds read low",1.02
same,normalized growth,"S. cerevisiae deletion strains, strain wtn01, active compounds read low",1.01
same,normalized growth,"S. cerevisiae strains, strain wild type, active compounds read low",1

# — PubChem BioAssay AID1159580 (chemical genetic matrix, 2015)
